Assay results taken from ChEMBL document CHEMBL2218924, “A broad activity screen in support of a chemogenomic map for kinase signalling research and drug discovery” (Biochem J, 2013).

Legend:
[1] = molecular target: T1, Serine/threonine-protein kinase BRSK1 (Homo sapiens) (UniProt Q8TDC3); settings: at 1 µM
T1 sequence (whole entry): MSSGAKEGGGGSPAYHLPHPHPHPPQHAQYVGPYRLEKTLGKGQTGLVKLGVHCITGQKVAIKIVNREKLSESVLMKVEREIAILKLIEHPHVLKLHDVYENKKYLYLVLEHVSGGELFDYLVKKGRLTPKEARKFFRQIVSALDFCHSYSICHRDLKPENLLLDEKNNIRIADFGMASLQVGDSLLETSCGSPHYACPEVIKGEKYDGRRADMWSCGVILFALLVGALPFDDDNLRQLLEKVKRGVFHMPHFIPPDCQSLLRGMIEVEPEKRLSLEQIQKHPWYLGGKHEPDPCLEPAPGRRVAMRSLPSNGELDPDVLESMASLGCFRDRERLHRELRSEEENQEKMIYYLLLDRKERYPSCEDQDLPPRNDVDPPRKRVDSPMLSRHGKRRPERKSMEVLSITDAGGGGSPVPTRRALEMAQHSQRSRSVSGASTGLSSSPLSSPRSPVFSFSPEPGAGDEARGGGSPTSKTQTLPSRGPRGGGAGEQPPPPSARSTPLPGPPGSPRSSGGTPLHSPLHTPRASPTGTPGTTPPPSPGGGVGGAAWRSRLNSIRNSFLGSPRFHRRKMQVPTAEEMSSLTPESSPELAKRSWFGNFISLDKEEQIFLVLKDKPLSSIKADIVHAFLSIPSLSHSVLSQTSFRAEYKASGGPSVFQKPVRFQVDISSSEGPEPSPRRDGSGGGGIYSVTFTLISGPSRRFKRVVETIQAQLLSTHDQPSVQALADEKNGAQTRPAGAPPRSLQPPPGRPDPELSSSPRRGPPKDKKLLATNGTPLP

[2] = molecular target: T1, Serine/threonine-protein kinase BRSK1 (Homo sapiens); settings: at 10 µM
[3] = molecular target: T2, Serine/threonine-protein kinase BRSK2 (Homo sapiens) (UniProt Q8IWQ3); settings: at 1 µM
T2 sequence (whole entry): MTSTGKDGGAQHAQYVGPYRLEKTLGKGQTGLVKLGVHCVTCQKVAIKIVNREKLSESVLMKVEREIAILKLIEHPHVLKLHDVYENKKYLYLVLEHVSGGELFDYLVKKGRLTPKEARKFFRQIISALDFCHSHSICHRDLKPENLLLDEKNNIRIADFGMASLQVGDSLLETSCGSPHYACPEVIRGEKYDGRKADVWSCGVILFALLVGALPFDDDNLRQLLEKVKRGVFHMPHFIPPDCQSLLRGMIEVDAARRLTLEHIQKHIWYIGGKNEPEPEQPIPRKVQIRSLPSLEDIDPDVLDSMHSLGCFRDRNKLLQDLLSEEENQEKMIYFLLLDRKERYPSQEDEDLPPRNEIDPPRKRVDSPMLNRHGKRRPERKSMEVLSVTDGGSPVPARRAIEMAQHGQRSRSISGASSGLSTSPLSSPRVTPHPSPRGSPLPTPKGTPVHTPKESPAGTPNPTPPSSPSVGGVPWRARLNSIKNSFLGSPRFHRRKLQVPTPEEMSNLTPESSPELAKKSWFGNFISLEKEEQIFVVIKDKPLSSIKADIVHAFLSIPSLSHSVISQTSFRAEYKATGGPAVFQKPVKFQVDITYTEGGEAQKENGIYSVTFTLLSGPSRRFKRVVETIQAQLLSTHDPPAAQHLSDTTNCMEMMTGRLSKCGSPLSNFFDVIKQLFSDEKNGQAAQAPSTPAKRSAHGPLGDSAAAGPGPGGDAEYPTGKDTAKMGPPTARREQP

[4] = molecular target: T2, Serine/threonine-protein kinase BRSK2 (Homo sapiens); settings: at 10 µM
[5] = molecular target: T3, Cyclin-dependent kinase 1/cyclin B1 (Homo sapiens) (UniProt P06493+P14635); settings: at 1 µM
T3 sequence (P06493 whole entry, looked up): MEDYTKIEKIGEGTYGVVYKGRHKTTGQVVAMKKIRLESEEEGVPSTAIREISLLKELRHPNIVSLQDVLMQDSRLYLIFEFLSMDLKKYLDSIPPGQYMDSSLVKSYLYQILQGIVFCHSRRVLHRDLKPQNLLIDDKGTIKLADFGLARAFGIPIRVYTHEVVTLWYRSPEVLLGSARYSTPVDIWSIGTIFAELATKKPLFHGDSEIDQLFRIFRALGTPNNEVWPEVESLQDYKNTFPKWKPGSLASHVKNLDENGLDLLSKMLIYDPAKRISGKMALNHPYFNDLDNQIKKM
T3 sequence (P14635 whole entry, looked up): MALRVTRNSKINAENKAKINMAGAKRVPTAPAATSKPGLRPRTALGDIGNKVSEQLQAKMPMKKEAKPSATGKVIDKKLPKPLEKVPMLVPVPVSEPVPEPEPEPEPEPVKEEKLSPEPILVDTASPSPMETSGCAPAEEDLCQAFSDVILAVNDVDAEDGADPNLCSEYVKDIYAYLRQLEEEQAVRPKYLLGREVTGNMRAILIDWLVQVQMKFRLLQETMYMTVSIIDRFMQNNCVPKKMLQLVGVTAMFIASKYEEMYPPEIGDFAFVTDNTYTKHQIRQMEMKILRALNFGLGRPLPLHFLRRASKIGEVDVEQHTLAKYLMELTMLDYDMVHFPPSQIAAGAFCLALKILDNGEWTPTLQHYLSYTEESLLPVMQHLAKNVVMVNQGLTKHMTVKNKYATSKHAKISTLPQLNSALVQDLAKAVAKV

[6] = molecular target: T3, Cyclin-dependent kinase 1/cyclin B1 (Homo sapiens); settings: at 10 µM
[7] = molecular target: T4, Cyclin-dependent kinase 2/cyclin A (Homo sapiens) (UniProt P24941+P20248+P78396); settings: at 1 µM
[8] = molecular target: T4, Cyclin-dependent kinase 2/cyclin A (Homo sapiens); settings: at 10 µM
[9] = molecular target: T5, Cyclin-dependent kinase 2/cyclin E (Homo sapiens) (UniProt P24864+P24941+O96020); settings: at 1 µM
[10] = molecular target: T5, Cyclin-dependent kinase 2/cyclin E (Homo sapiens); settings: at 10 µM
[11] = molecular target: T6, CDK3/cyclin E (Homo sapiens) (UniProt P24864+O96020+Q00526); settings: at 1 µM
T6 sequence (O96020 whole entry, looked up): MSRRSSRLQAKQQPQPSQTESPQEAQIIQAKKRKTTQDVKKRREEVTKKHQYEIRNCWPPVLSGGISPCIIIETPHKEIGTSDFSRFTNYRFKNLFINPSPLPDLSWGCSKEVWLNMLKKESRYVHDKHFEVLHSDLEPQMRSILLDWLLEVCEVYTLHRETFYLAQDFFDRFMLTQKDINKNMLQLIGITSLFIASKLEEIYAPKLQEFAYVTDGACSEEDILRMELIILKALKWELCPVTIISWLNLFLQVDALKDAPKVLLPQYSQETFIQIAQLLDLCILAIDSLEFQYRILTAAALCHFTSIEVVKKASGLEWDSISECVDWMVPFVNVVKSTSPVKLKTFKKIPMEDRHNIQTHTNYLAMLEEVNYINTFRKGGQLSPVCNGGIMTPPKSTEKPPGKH
T6 sequence (P24864 whole entry, looked up): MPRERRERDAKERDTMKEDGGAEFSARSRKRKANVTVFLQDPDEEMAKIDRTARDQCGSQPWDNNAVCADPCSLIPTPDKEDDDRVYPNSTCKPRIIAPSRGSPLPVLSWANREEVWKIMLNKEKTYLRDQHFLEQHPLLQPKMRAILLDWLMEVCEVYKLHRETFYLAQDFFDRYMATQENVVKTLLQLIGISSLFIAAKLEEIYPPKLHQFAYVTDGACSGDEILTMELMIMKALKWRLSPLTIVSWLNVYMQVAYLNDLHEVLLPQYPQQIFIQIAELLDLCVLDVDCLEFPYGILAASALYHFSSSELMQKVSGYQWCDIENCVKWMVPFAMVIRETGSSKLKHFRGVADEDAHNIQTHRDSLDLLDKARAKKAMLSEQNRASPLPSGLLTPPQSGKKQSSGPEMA
T6 sequence (Q00526 whole entry, looked up): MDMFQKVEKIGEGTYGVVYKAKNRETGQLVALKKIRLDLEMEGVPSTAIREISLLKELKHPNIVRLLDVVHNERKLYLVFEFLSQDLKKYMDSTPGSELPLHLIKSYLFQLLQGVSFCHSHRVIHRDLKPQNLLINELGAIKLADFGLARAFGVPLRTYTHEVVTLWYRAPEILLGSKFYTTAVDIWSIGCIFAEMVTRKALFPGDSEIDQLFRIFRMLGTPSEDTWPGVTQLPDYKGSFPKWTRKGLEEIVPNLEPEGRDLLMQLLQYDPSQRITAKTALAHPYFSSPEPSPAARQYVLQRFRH

[12] = molecular target: T6, CDK3/cyclin E (Homo sapiens); settings: at 10 µM
[13] = molecular target: T7, Cyclin-dependent kinase 5/CDK5 activator 1 (Homo sapiens) (UniProt Q00535+Q15078); settings: at 1 µM
T7 sequence (Q00535 whole entry): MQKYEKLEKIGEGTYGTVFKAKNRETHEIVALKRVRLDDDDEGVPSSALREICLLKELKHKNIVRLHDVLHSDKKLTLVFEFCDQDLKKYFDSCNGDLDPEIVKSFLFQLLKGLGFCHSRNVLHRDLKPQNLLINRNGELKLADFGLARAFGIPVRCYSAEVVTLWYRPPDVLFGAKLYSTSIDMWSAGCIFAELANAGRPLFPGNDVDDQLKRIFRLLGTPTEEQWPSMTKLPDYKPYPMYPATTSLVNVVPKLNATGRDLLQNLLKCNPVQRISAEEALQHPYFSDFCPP
T7 sequence (Q15078 99-307 partner limits assumed): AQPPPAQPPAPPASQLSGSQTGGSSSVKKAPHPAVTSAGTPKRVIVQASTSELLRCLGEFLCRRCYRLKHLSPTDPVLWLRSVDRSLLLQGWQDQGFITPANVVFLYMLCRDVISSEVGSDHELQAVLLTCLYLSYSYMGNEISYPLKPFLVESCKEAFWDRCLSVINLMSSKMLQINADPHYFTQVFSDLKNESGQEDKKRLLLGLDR

[14] = molecular target: T7, Cyclin-dependent kinase 5/CDK5 activator 1 (Homo sapiens); settings: at 10 µM
[15] = molecular target: T7, Cyclin-dependent kinase 5/CDK5 activator 1 (Homo sapiens); settings: at 1 µM; remark: listed apart in the source
[16] = molecular target: T7, Cyclin-dependent kinase 5/CDK5 activator 1 (Homo sapiens); settings: at 10 µM; remark: listed apart in the source
[17] = molecular target: T8, CDK6/cyclin D3 (Homo sapiens) (UniProt P30281+Q00534); settings: at 1 µM
[18] = molecular target: T8, CDK6/cyclin D3 (Homo sapiens); settings: at 10 µM
[19] = molecular target: T9, Cyclin-dependent kinase 7/ cyclin H (Homo sapiens) (UniProt P51946+P50613); settings: at 1 µM
[20] = molecular target: T9, Cyclin-dependent kinase 7/ cyclin H (Homo sapiens); settings: at 10 µM

SMILES	residual activity [1]	residual activity [2]	residual activity [3]	residual activity [4]	residual activity [5]	residual activity [6]	residual activity [7]	residual activity [8]	residual activity [9]	residual activity [10]	residual activity [11]	residual activity [12]	residual activity [13]	residual activity [14]	residual activity [15]	residual activity [16]	residual activity [17]	residual activity [18]	residual activity [19]	residual activity [20]
Oc1n[nH]c2nnc(-c3c(-c4ccccc4)nn4ccccc34)cc12	88%	76%	112%	83%	109%	105%	89%	86%	89%	93%	84%	87%	96%	103%	105%	82%	89%	83%	89%	86%
Cn1nc2c3c(cccc31)C(=O)c1ccccc1-2	83%	68%	101%	61%	101%	86%	80%	84%	87%	82%	89%	72%	83%	93%	97%	80%	92%	76%	91%	73%
Cc1ccc(S(=O)(=O)/C=C/C#N)cc1	83%	99%	113%	77%	106%	102%	124%	91%	91%	105%	93%	96%	102%	101%	100%	80%	95%	93%	101%	90%
Cc1cc(Nc2nc(-c3ccccc3)nc3ccccc23)n[nH]1	57%	12%	59%	7%	97%	68%	67%	25%	70%	15%	63%	19%	69%	32%	71%	31%	53%	9%	19%	1%
O=C1NC(=O)/C(=C\c2ccc3nccnc3c2)S1	59%	65%	78%	77%	79%	31%	132%	47%	94%	98%	96%	68%	96%	64%	97%	74%	91%	86%	89%	80%
Ic1cccc(CSc2nnc(-c3ccncc3)o2)c1	84%	87%	113%	97%	18%	14%	85%	68%	41%	32%	70%	57%	5%	4%	8%	3%	80%	73%	93%	72%
O=C1NC(=O)c2c1c1c3ccccc3[nH]c1c1[nH]c3cc(Br)ccc3c21	82%	55%	69%	32%	92%	74%	84%	82%	63%	67%	88%	77%	55%	62%	83%	68%	87%	58%	99%	94%
O=C1Nc2cc(Br)ccc2/C1=C1/Nc2ccccc2/C1=N\O	33%	12%	4%	6%	54%	12%	37%	38%	3%	7%	0%	1%	6%	10%	2%	9%	40%	5%	34%	13%
CC(=O)O/N=C1\C(=C2\C(=O)Nc3cc(Br)ccc32)Nc2ccccc21	48%	24%	52%	21%	90%	34%	60%	24%	42%	9%	12%	2%	35%	10%	60%	9%	91%	54%	78%	45%
CCC(=O)Nc1ccc2ncnc(Nc3cccc(Br)c3)c2c1	55%	17%	97%	63%	114%	107%	135%	101%	106%	104%	101%	78%	102%	113%	79%	101%	84%	81%	86%	95%
Cn1cc(/C=C2\C(=O)Nc3ccc(S(N)(=O)=O)cc32)c2ccccc21	23%	3%	36%	19%	34%	39%	68%	46%	67%	52%	69%	34%	42%	17%	33%	34%	93%	56%	13%	4%
O=C1c2ccccc2-[n+]2ccc3c([nH]c4ccccc43)c21	75%	74%	112%	89%	112%	107%	84%	77%	92%	97%	87%	81%	72%	82%	108%	82%	87%	82%	99%	83%
Cn1cnc2cc3c(Nc4cccc(Br)c4)ncnc3cc21	58%	13%	91%	62%	103%	94%	132%	87%	110%	102%	102%	81%	96%	104%	98%	90%	99%	92%	84%	102%
O=C1Nc2ccccc2/C1=C1/Nc2ccccc2/C1=N\OCCC(O)CO (stereo not given)	26%	39%	33%	4%	25%	6%	12%	11%	9%	4%	21%	2%	4%	4%	6%	5%	16%	4%	19%	2%
